Pol iota inh: inhibitors of human DNA polymerase iota; Potency, µM (top dose mostly 115 µM), most hits filed as inhibitors; Pol iota fluorescent replication assay, 10 min; 390,000 compounds, 1% hits; Q9UNA4; AID 588590
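Fluorescent replication assay read twice, at 0 min and 10 min after adding 50 nM (final) substrate. Enzyme (10 nM) and compounds were first incubated 15 min at room temperature; enzyme-free buffer wells were negative controls.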
Pol beta inh: inhibitors of human DNA polymerase beta; P06746; Pol beta primer extension/strand displacement, fluorescence kinetic; Potency, µM (top dose mostly 114 µM), actives largely listed as inhibitors; 340,000 compounds, 1.3% hits; AID 485314
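Pol beta (10 nM) was preincubated with compound for 15 min at room temperature. The reaction was then started with 50 nM substrate and read immediately and after a further 10 min at room temperature.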
Pol kappa inh-1: DNA polymerase kappa (human) inhibition. Q9UBT6. purified Pol kappa, fluorescent DNA synthesis assay, 10 min. Potency, µM (series often up to 107 µM), hits mostly inhibitors. 400,000 compounds, 0.53% hits. AID 588579
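Pol kappa 10 nM + cpd, 15 min RT; start w/ substrate 50 nM final; fluorescence kinetic read, 0 and 10 min. Neg ctrl: buffer, no enzyme.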
PI5P4Ka inh: PI5P4K alpha (human) kinase inhibition; 330,000 compounds, 1.2% hits; AID 652105; PI5P4Kalpha enzyme, ADP-Glo luminescence, 60 min; stronger effect = lower value; max response, %; P48426; active = max response of -50% or lower; inconclusive = between -30% and -50%; inactive = -30% or higher; also: value at the top dose of about 77 µM
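Controls without substrate or without enzyme flank wells where PI5P4Kalpha converts substrate using 5 microM ATP (final). Incubation lasts 60 minutes at room temperature; ADP formed is read by ADP-Glo luminescence.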
Pol eta inh-1: blocks human DNA polymerase eta activity | Q9Y253 | recombinant Pol eta, fluorescent DNA replication assay | Potency, µM (doses to about 114 µM), hits mostly inhibitors | 390,000 compounds, 1.2% hits | AID 588591
Target sequence (Q9Y253 whole entry, looked up): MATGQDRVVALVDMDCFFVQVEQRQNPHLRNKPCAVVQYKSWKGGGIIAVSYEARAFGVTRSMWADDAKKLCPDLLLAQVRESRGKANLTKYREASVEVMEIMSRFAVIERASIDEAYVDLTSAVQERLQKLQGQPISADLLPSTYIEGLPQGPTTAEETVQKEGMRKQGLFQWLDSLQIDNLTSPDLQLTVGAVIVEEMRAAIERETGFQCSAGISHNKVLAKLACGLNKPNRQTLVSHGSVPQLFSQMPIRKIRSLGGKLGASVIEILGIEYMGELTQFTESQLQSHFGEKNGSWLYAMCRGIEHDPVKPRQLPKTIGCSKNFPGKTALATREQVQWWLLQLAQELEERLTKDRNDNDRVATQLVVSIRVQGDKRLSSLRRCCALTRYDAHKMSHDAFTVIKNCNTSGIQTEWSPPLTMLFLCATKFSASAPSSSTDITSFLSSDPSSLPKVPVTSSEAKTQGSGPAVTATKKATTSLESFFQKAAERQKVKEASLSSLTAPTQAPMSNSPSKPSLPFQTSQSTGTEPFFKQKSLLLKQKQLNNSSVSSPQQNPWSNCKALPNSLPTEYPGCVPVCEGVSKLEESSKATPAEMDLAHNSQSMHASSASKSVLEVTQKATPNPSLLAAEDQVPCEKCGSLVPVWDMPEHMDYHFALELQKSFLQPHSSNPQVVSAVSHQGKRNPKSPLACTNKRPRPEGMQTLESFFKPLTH
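Fluorescent replication assay: 50 nM final substrate added after a 15 min room-temperature compound preincubation with 10 nM enzyme. Signal taken at 0 min and again at 10 min.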
WRN inhibitor: inhibitors of human WRN helicase | Potency, µM (highest dose often 114 µM), hits mostly inhibitors | 360,000 compounds, 0.46% hits | WRN helicase unwinding, fluorescent forked duplex, kinetic | Q14191; also: nearly all actives have a fitted effect of over 55% in size
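WRN at 20 nM final was preincubated with compound for 15 min at room temperature; reaction started with 100 nM forked duplex oligonucleotide carrying fluorophore and quencher plus 2 mM ATP (final). Unwinding followed kinetically by red fluorescence (ex 525/em 598 nm).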
BAZ2B confirm: confirmation of human BAZ2B bromodomain inhibitors; shares compounds with Pol kappa inh-1; AlphaScreen BAZ2B / biotin-H3K14Ac peptide displacement; Potency, µM, hits mostly inhibitors; 25 compounds, 100% hits; AID 588809; calls by dose curve
AlphaScreen ctr: interferes with AlphaScreen signal in BAZ2B counterscreen; AlphaScreen biotin-His6 peptide bead counterscreen, signal decrease; Potency, µM (top dose mostly 57.1 µM), usual class: inhibitors; shares compounds with Pol kappa inh-1; 25 tested, under 10 active;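 active = clear concentration-dependent signal drop in the bead assay lacking the target, so a primary-screen artifact; inconclusive = weak, partial or single-dose response; inactive = no response, so a real primary hit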
PGK validate: validation of Trypanosoma brucei phosphoglycerate kinase inhibitors; TbPGK coupled GAPDH assay, Kinase-Glo luminescence; shares compounds with Pol kappa inh-1; Potency, µM (highest dose often 57.5 µM), hits mostly inhibitors; AID 686980; 500 compounds, 79% hits; also: nearly all actives have a fitted effect of over 65% in size
Pol iota confirm: Inhibitors of human DNA polymerase iota, confirmation; shares compounds with Pol kappa inh-1; Pol iota primer extension, TAMRA/BHQ fluorescence; Potency, µM, most hits filed as inhibitors; 1,500 compounds, 77% hits
GALK inh confirm: confirmation of human galactokinase (GALK) inhibitors; shares compounds with Pol eta inh-1; purified GALK, Kinase-Glo ATP depletion luminescence; Potency, µM (series often up to 115 µM), actives largely listed as inhibitors; 150 compounds, 70% hits
GALK redox cs: redox cycling activity in phenol red-HRP assay. shares compounds with Pol eta inh-1. Phenol red-HRP H2O2 redox cycling, absorbance 600 nm. Potency, µM (top dose mostly 115 µM), actives largely listed as inhibitors. 150 compounds, 40% hits. AID 2035
HEK293 tox: counter-screen for GALK inhibitors: HEK293 cell cytotoxicity | shares compounds with Pol eta inh-1 | HEK-293 viability, ATP luminescence (CellTiter-Glo), 24/48 h | Potency, µM (doses to about 46.1 µM), usual class: inhibitors | 170 compounds, 10% hits
Pol kappa inh-2: Pol kappa (human) inhibition, cherry-pick confirmation. 920 compounds, 76% hits. Potency, µM, actives largely listed as inhibitors. shares compounds with Pol eta inh-1. purified Pol-kappa, fluorescent strand-displacement substrate
Pol eta inh-2: confirmation of human DNA polymerase eta inhibitors | Potency, µM, actives largely listed as inhibitors | 2,600 compounds, 64% hits | Pol eta primer extension, TAMRA/BHQ fluorescence, 10 min | shares compounds with Pol eta inh-1 | AID 720502
Hits are given with their value; – = inactive; ? = inconclusive; · = no result given; [ ] = dose if it differs, or a comment. A selection: hits, their analogues and other compounds. The true share with any hit is near 2.8%. Unless noted, calls follow the shape of the dose curve; as a rule, active = well fitted curve in the direction sought with a large enough effect; inconclusive = small, poorly fitted or top-dose-only effect, or another doubt; inactive = no such curve, though single readings can be large; an effect the other way counts as inactive or inconclusive.

SMILES	Pol iota inh	Pol beta inh	Pol kappa inh-1	PI5P4Ka inh	Pol eta inh-1	WRN inhibitor	Pol iota confirm	Pol eta inh-2	others
C[C@@H](COc1ccccc1)N(CCCl)Cc1ccccc1	·	·	–[12 µM]	·	·	·	·	·
COc1ccc(C(=O)Nc2ccc(-c3cc(C(F)(F)F)nn3-c3ccccc3)cc2)cc1OC	?	?	–	·	–	·	·	·
CCOC(=O)CCCc1sc(N)nc1-c1[nH]c(=O)[nH]c1C	?	–	?	·	?	?	·	·	BAZ2B confirm=10;AlphaScreen ctr=?
COc1cc2c(cc1OC)-c1c(OC)c(OC)c(CO)c3c1C(C2)N(C)CC3 (configuration not stated)	·	·	–[19.4 µM]	·	·	·	·	·
CN1C[C@H](C(=O)N[C@]2(C)O[C@@]3(O)C4CCCN4C(=O)[C@H](Cc4ccccc4)N3C2=O)C[C@@H]2c3cccc4[nH]cc(c34)C[C@H]21 (some centres not stated)	–	–	–[19.4 µM]	·	–	·	·	·
C=CCn1c(CSc2ccccc2[N+](=O)[O-])n[nH]c1=S	8.91µM	10µM	50.1µM	-74.4	12.6µM	39.8µM	53.2	23.9
C=C(C)C(=O)Nc1cccc(C2=NOC3(C2)C[C@H](C(N)=O)N(C(=O)COc2ccc(Cl)cc2)C3)c1 (some centres not stated)	44.7µM	4.47µM	17.8µM	?	7.94µM	?	16.8	8.49	BAZ2B confirm=5.62;AlphaScreen ctr=–
CCCCCCCCCCCCCCCCOC[C@@H](O)COP(=O)([O-])OCC[N+](C)(C)C	·	·	–[19.4 µM]	·	·	·	·	·
Cc1cccc(N2C(=O)/C(=C/c3ccc(N4CCN(C)CC4)o3)C(=O)NC2=S)c1C	?	–	?	–	20µM	32µM	60	30	Pol kappa inh-2=8.4
N#CC(C#N)=NNc1ccc(S(N)(=O)=O)cc1	20µM	–	44.7µM	-107.3	12.6µM	56.2µM	·	67.5	PGK validate=–;Pol kappa inh-2=?
CSc1nc(N)c(N=Nc2ccc([As](=O)(O)O)cc2)c(=O)[nH]1	8.9µM	35µM	–	–	50µM	–[11.6 µM]	42	76
CCOc1ccc(NS(=O)(=O)c2ccc(Cl)c(N=Nc3c(O)[nH]c(=S)[nH]c3=O)c2)cc1Br	·	·	·	?	20µM	?	·	·	PGK validate=14.6µM
O=C1NC(=O)N(Cc2ccccc2)C(=O)/C1=C\c1ccco1	?	25µM	28µM	-86	20µM	32µM	?	34
C/C(=N\NC(=O)c1ccncc1)c1c(O)n(-c2ccccc2)c(=O)[nH]c1=O	?	?	–	–	–	–	·	·
CCCCn1c(NC(=O)c2ccc(Br)o2)c(C(=O)OCC)c2nc3ccccc3nc21	?	?	–	–	22µM	?	42	19
COCCNC(=O)c1c(N)n(Cc2ccco2)c2nc3ccccc3nc12	–	–	–	·	–	–	·	·
O=c1oc2ccccc2c(O)c1[C@H]1c2ccc(O)cc2Oc2c1c(=O)oc1ccccc21	–	–	–	–	?	–[11.6 µM]	·	?
CC1(C)OC(c2ccccc2)=C/C(=C/C=C2C(=O)NC(=S)NC2=O)O1	?	50µM	?	?	?	8.9µM	67	76
CN1CCN(S(=O)(=O)c2cccc(C(=O)N3CCN(c4ccccc4F)CC3)c2)CC1	?	·	–	–	–	–	·	·
C[n+]1c2ccccc2nc2ccc(NCCO)cc21	?	28.2µM	44.7µM	–	39.8µM	4.74µM	75.2	67.5	Pol kappa inh-2=42.3
Cc1ccc(-c2nc3c(=O)n(C)c(=O)nc-3n(C)n2)cc1	–	·	–	·	·	·	1.7	0.85
CC[C@H]1C2CC3[C@@H]4N(C)c5ccccc5[C@]45C[C@@H](C2[C@H]5O)N3[C@@H]1O (some centres not stated)	·	·	–[19.4 µM]	·	·	·	·	·
Cc1ccc2c(C)c3ccc4ccccc4c3c[n+]2c1	79.4µM	·	39.8µM	–	?	–[11.6 µM]	26.7	·	Pol kappa inh-2=4.74
N#CC(C#N)=Cc1ccc(N2CCOCC2)cc1	–	–	–	–	–	–	·	·
O=C(O)Cn1cc(/C=C2\C(=O)NC(=O)N(Cc3ccco3)C2=O)c2ccccc21	4.5µM	10µM	20µM	?	1.6µM	40µM	3.4	4.8	PGK validate=8.2µM
SMILES	Pol iota inh	Pol beta inh	Pol kappa inh-1	PI5P4Ka inh	Pol eta inh-1	WRN inhibitor	Pol iota confirm	Pol eta inh-2	others
O=C1NC(=O)C(=Cc2cc([N+](=O)[O-])ccc2N2CCCCC2)C(=O)N1	–	–	–	–	–	–	·	·
Oc1ccc(CC2CC3CCN2CC3)cc1O (configuration not stated)	–	–	–	–	–	–	·	·
Cn1ncnc2c(=O)n(C)c(=O)nc1-2	–	?	–	–	0.71µM	–[11.6 µM]	5.3	5.4	PGK validate=1.5µM;GALK inh confirm=1.1µM;GALK redox cs=0.6µM;HEK293 tox=3.1µM
O=C1NC(=S)N(c2ccc(F)cc2)C(=O)/C1=C\c1ccoc1	?	2.24µM	1µM	-86.8	1µM	?	·	·	PGK validate=0.231µM
Cc1ccc(/C=C2/C(=O)NC(=O)N(C)C2=O)cc1	–	–	–	–	–	?	·	·
Cc1ccc(C2NC(=S)NC(c3ccc(C)cc3)C23C(=O)NC(=O)NC3=O)cc1 (configuration not stated)	–	–	–	–	–	–	·	·
CC(C)[C@H](NC(=O)[C@H](CC(=O)O)NC(=O)[C@H](Cc1ccccc1)NC(=O)[C@@H](C)NC(=O)[C@@H](N)Cc1ccc(O)cc1)C(=O)N[C@H](C(=O)NCC(N)=O)C(C)C	·	·	–	·	·	·	·	·

Bioassay records (PubChem BioAssay)
